# PubChem BioAssay (NCATS)
# Values joined by “and” are separate entries in the source; they are usually repeats but may differ in a detail not shown here. Identical values can stand only once. Inconclusive results are not listed. Active and inactive are the calls of the source. Unless noted, the call rests on the fitted dose curve; in most records, active means well fitted curve in the direction sought with a large enough effect; inconclusive means small, poorly fitted or top-dose-only effect, or another doubt; inactive means no such curve, though single readings can be large; an effect the other way counts as inactive or inconclusive.
# Target: Mitogen-activated protein kinase 10 (Mus musculus) (UniProt Q61831)
# Test: JNK3 AlphaScreen Assay (AID 530; active means well fitted curve in either direction with a large enough effect, not every such curve was filed as active;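 further: kinase came from lysate of stimulated human HepG2 cells; signal reports phosphorylation of biotinylated GST-cJun 1-79 at Ser73 with 10 µM ATP; on the % scale 0 is the no-effect control and ±100 the full control effect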)
# Settings: JNK3 lysate, c-Jun phosphorylation; series mostly up to 57.1 µM; activity change, negative = inhibition: at the top concentration
# Procedure, shortened: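 Biotinylated GST-cJun(1-79) served as substrate for JNK3 in HepG2 lysates stimulated with IL-1beta and TNF-alpha. ATP was 10 uM final, pH 7.6. Ser73 phosphorylation was quantified by AlphaScreen (680 nm excitation).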
SMILES,"activity change, negative = inhibition",outcome
O=C(O)COc1ccc(Cl)cc1Cl,11.6% (inactive),–
O=C(O)CNCP(=O)(O)O,1.05% [at 11.4 µM] (inactive),–
Cc1nc2cnc(N3CCNCC3)nc2n(C)c1=O,1.07% (inactive),–
ClC1=C(Cl)C2(Cl)C3C4C=CC(C4)C3C1(Cl)C2(Cl)Cl (stereo not drawn),-6.9% (inactive),–
O=S1OCC2C(CO1)C1(Cl)C(Cl)=C(Cl)C2(Cl)C1(Cl)Cl (stereo not drawn),24.9% (inactive),–
c1ccc(N=Nc2ccccc2)cc1,11.6% (inactive),–
C[N+]1([O-])[C@@H]2CC(OC(=O)[C@@H](CO)c3ccccc3)C[C@@H]1[C@H]1O[C@H]12 (stereo partly drawn),–,inactive
CC(C)NC(=O)N1CCC2(CCNCC2)CC1,0.155% (inactive),–
CCOCN(C(=O)CCl)c1c(C)cccc1CC,8.73% (inactive),–
CNC(=O)O/N=C/C(C)(C)SC,9.77% (inactive),–
CN1CC[C@@]2(CCCN(C(=O)c3ccco3)C2)C1,0.198% (inactive),–
c1cc(CN2CCC3(CCNCC3)CC2)ccn1,-5.46% (inactive),–
CCNc1nc(Cl)nc(NC(C)C)n1,2.71% (inactive),–
C=CCc1ccc(OC)cc1,6.16% (inactive),–
CC(C)CN1CC2(CCN(C(=O)c3ccncc3)CC2)C1,2.33% (inactive),–
ClC1=C(Cl)C2(Cl)C3C4CC(C5OC45)C3C1(Cl)C2(Cl)Cl (stereo not drawn),12.2% (inactive),–
C/C=C/c1ccc2c(c1)OCO2,9.93% (inactive),–
C=CCc1ccc2c(c1)OCO2,10.6% (inactive),–
CCNC[C@H](O)c1cccc(O)c1,6.16% [at 25.6 µM] (inactive),–
N#Cc1ccc(CN2CC[C@@]3(CCCNC3)C2)cc1,-0.37% (inactive),–
N#Cc1ccc(CN2CCC3(CC2)CCN(C(=O)Oc2ccccc2)CC3)cc1,-0.602% (inactive),–
COP(=S)(OC)Oc1ccc([N+](=O)[O-])cc1,6.21% (inactive),–
O=C(Oc1ccccc1)N1CCC2(CCCN(C(c3ccccc3)c3ccccc3)C2)CC1,-1.67% (inactive),–
c1ccc(N2CCC3(CCNCC3)CC2)cc1,-22.8% (inactive),–
COc1ccc2c(c1O)-c1c(OC)c(OC)cc3c1[C@H](C2)N(C)CC3,–,inactive

# Tested on: not listed separately
# Test: Cell Viability - N2a (AID 540);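 further: plate controls were DMSO alone for no effect and tamoxifen control for full effect; nearly all actives have a fitted effect of over 45% in size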
# Settings: N2a mouse neuroblastoma cell viability; at 92.2 µM (top of the series)
# Procedure, shortened: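 N2a mouse neuroblastoma, 1500 cells/well, 5 hr settle; compound 40 hr, 37 °C; CellTiter-Glo 20 min RT; luminescence; Hill-fit AC50.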
row,SMILES,"activity change, negative = cytotoxicity"
1,O=C(O)COc1ccc(Cl)cc1Cl,9.64% (inactive) and 3.72% (inactive)
2,O=S1OCC2C(CO1)C1(Cl)C(Cl)=C(Cl)C2(Cl)C1(Cl)Cl (stereo not drawn),-80.3% (active)
3,c1ccc(N=Nc2ccccc2)cc1,1.26% (inactive)
4,CCOCN(C(=O)CCl)c1c(C)cccc1CC,4.55% (inactive)
5,CNC(=O)O/N=C/C(C)(C)SC,-2.66% (inactive)
6,CCNc1nc(Cl)nc(NC(C)C)n1,-4.9% (inactive)
7,C=CCc1ccc(OC)cc1,-8.37% (inactive)
8,ClC(Cl)=C(c1ccc(Cl)cc1)c1ccc(Cl)cc1,-14.6% (inactive)
9,CCc1cccc(CC)c1N(COC)C(=O)CCl,-5.69% (inactive)
10,C/C=C/c1ccc2c(c1)OCO2,-2.31% (inactive)
11,C=CCc1ccc2c(c1)OCO2,-3.41% (inactive)
12,COP(=S)(OC)Oc1ccc([N+](=O)[O-])cc1,-21.2% (inactive)

# Tested on: not listed separately
# Test: Cell Viability - NIH 3T3 (AID 541);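 further: cells exposed to compound for 40 hours; plate controls were DMSO alone for no effect and tamoxifen positive control for full effect; nearly all actives have a fitted effect of over 25% in size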
# Settings: NIH 3T3 cell viability, qHTS; activity change, negative = cytotoxicity: at 92.2 µM (top of the series)
# Procedure, shortened: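 qHTS format; 40 hr compound exposure, 37 °C; CellTiter-Glo luminescence (cellular ATP) read-out after 20 min at RT. Decrease in ATP = cytotoxicity; AC50 from standard Hill fit.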
row,SMILES,"activity change, negative = cytotoxicity"
1,ClC1=C(Cl)C2(Cl)C3C4C=CC(C4)C3C1(Cl)C2(Cl)Cl (stereo not drawn),-10.7% (inactive)
2,O=S1OCC2C(CO1)C1(Cl)C(Cl)=C(Cl)C2(Cl)C1(Cl)Cl (stereo not drawn),-20.5% (inactive)
3,c1ccc(N=Nc2ccccc2)cc1,-2.38% (inactive)
4,ClC(Cl)=C(c1ccc(Cl)cc1)c1ccc(Cl)cc1,7.39% (inactive) and -2.45% (inactive)
5,CCc1cccc(CC)c1N(COC)C(=O)CCl,-147% (active)
6,C=CCc1ccc2c(c1)OCO2,-6.05% (inactive)
7,COP(=S)(OC)Oc1ccc([N+](=O)[O-])cc1,-18.8% (inactive)

# Tested on: not listed separately
# Test: Cell Viability - HUV-EC-C (AID 542);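 further: cells exposed to compound for 40 hours; nearly all actives have a fitted effect of over 35% in size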; further: potency means the concentration at half of the fitted maximal effect; on activity change, negative = cytotoxicity: on the % scale 0 is the no-effect control and ±100 the full control effect
# Settings: HUV-EC-C endothelial cell viability, qHTS; series mostly up to 92.2 µM; activity change, negative = cytotoxicity: at the top concentration
# Procedure, shortened: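 Luminescent ATP read-out (CellTiter-Glo, 20 min room temperature) after 40 hr compound treatment of HUV-EC-C cells at 37 °C. Concentration-response data fitted with the standard Hill equation to give AC50; tamoxifen and doxorubicin served as positive controls.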
SMILES,"activity change, negative = cytotoxicity",Potency
ClC1=C(Cl)C2(Cl)C3C4C=CC(C4)C3C1(Cl)C2(Cl)Cl (stereo not drawn),-5.62% (inactive),–
O=S1OCC2C(CO1)C1(Cl)C(Cl)=C(Cl)C2(Cl)C1(Cl)Cl (stereo not drawn),-12% (inactive),–
c1ccc(N=Nc2ccccc2)cc1,-4.11% (inactive),–
CCOCN(C(=O)CCl)c1c(C)cccc1CC,–,25.1 µM (active)
CNC(=O)O/N=C/C(C)(C)SC,1.54% (inactive),–
CCNc1nc(Cl)nc(NC(C)C)n1,-1.92% (inactive),–
C=CCc1ccc(OC)cc1,1.62% (inactive),–
ClC(Cl)=C(c1ccc(Cl)cc1)c1ccc(Cl)cc1,–,inactive
CCc1cccc(CC)c1N(COC)C(=O)CCl,–,50.1 µM (active)
COP(=S)(OC)Oc1ccc([N+](=O)[O-])cc1,6.87% (inactive),–

# Tested on: not listed separately
# Test: Cell Viability - H-4-II-E (AID 543);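 further: cells exposed to compound for 40 hours; on the % scale 0 is the no-effect control and ±100 the full control effect; nearly all actives have a fitted effect of over 35% in size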
# Settings: H-4-II-E rat hepatoma viability; series mostly up to 92.2 µM; activity change, negative = cytotoxic: at the top concentration
# Procedure, shortened: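 qHTS, rat hepatoma H-4-II-E, 1500 cells/well; 40 hr compound exposure, 37 °C; CellTiter-Glo ATP luminescence after 20 min RT; AC50 by standard Hill fit.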
SMILES,Potency,"activity change, negative = cytotoxic"
O=C(O)COc1ccc(Cl)cc1Cl,inactive,–
O=S1OCC2C(CO1)C1(Cl)C(Cl)=C(Cl)C2(Cl)C1(Cl)Cl (stereo not drawn),–,-25.9% (inactive)
c1ccc(N=Nc2ccccc2)cc1,–,-2.05% (inactive)
CNC(=O)O/N=C/C(C)(C)SC,–,0.607% (inactive)
CCNc1nc(Cl)nc(NC(C)C)n1,–,-13.5% (inactive)
ClC(Cl)=C(c1ccc(Cl)cc1)c1ccc(Cl)cc1,inactive,–
COP(=S)(OC)Oc1ccc([N+](=O)[O-])cc1,–,-9.67% (inactive)

# Tested on: not listed separately
# Test: Cell Viability - SH-SY5Y (AID 544);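 further: cells exposed to compound for 40 hours; 0% = DMSO alone and -100% = 100 µM tamoxifen; nearly all actives have a fitted effect of over 55% in size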
# Settings: SH-SY5Y neuroblastoma cell viability; viability change, negative = cytotoxic: at 92.2 µM (top of the series)
# Procedure, shortened: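 SH-SY5Y, 1500 cells/well, 5 hr pre-incubation 37 °C; cpd 40 hr 37 °C; CellTiter-Glo 20 min RT; luminescence (ATP) read. qHTS concentration-response, Hill fit → AC50. Tamoxifen, doxorubicin as positive controls.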
SMILES,Potency,"viability change, negative = cytotoxic"
O=C(O)COc1ccc(Cl)cc1Cl,inactive,–
ClC1=C(Cl)C2(Cl)C3C4C=CC(C4)C3C1(Cl)C2(Cl)Cl (stereo not drawn),–,-19.9% (inactive)
c1ccc(N=Nc2ccccc2)cc1,–,9.06% (inactive)
CNC(=O)O/N=C/C(C)(C)SC,–,0.83% (inactive)
CCNc1nc(Cl)nc(NC(C)C)n1,–,11.4% (inactive)
C=CCc1ccc(OC)cc1,–,-3.3% (inactive)
ClC1=C(Cl)C2(Cl)C3C(Cl)C=CC3C1(Cl)C2(Cl)Cl (stereo not drawn),–,-18.8% (inactive)
ClC1=C(Cl)C2(Cl)C3C4CC(C5OC45)C3C1(Cl)C2(Cl)Cl (stereo not drawn),–,-12% (inactive)
ClC(Cl)=C(c1ccc(Cl)cc1)c1ccc(Cl)cc1,inactive,–
C/C=C/c1ccc2c(c1)OCO2,–,2.2% (inactive)
C=CCc1ccc2c(c1)OCO2,–,7.19% (inactive)
COP(=S)(OC)Oc1ccc([N+](=O)[O-])cc1,–,-10.1% (inactive)
